What all share (assay): PBM binding z-score (relative to random genomic background probes); higher = stronger binding; sequences stand for … in GC…GCGATTGACAGCGTAGAATGAAGG
In test [1] the test system is RARb homodimer (NR concentration 270 nM). In short, it runs like this: (§1)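 Random background probes are the reference for binding z-scores. These scores derive from regression-normalized fluorescence on custom Agilent 4×180K protein-binding microarrays incubated 1 h with ligand-free nuclear receptor dimers. Binding was detected with antibodies against each partner (one per run).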

For test [2], the system named is RARg:RXRa (NR concentration 270 nM, RXRa partner concentration 90 nM). The gist of the method:
as §1

The test system of test [3] is RARg homodimer (NR concentration 270 nM). In short, it runs like this: as §1
For test [4], the system named is RXRa DBDmut IVT, anti-RXR (DBD mutation: RXRa K156A/R161A, NR concentration 90 nM). The gist of the method:
as §1

Test [5] has as its system RXRa homodimer (NR concentration 180 nM). The gist of the method: as §1
The test system of test [6] is THRa:RXRa (NR concentration 90 nM, RXRa partner concentration 90 nM). The gist of the method:
as §1

Test [7] deals with THRa homodimer (NR concentration 90 nM). In short, it runs like this: as §1
In test [8] the test system is VDR homodimer (NR concentration 270 nM). The gist of the method:
as §1

In the case of CGTCAAAGTTCAAGGTACCGTAACAGAAAGCAGC, the PBM binding z-score in test [1] is 3.94; in test [2] it was 5.07; in test [3], 6.14; in test [4], 4.56; in test [5], 4.33; in test [6] it was 2.06. Moreover, the results for the PBM binding z-score in test [7] and in test [8] were 0.154 and 3.09, respectively.

For ACCGAAAGGTCGTGAGGTGAGTATACAGAAAGGC, the PBM binding z-score was 2.84 in test [1]; 4.64 in test [2]; 4.01 in test [3]; 1.74 in test [4]; 5.25 in test [5]; 3.48 in test [6]. The PBM binding z-score in test [7] was found to be 1.28; in test [8], 0.625.

Take CGAACTAGGTCAGTACAGGACAGTGAAGGATGAT: the PBM binding z-score in test [1] is 2.51; in test [2], 2.64; in test [3] it was 3.79; in test [4], 0.399; in test [5] it was 1.3; in test [6], 3.38. Moreover, the PBM binding z-score in test [7] is 0.28; in test [8], 0.105.

For the sequence CCGACTGGGGCTTAAGGTTACCATAAGCCAGCCC, the PBM binding z-score in test [1] was 0.796; in test [2], 0.272; in test [3], 0.0964; in test [4], -0.55; in test [5] it was 0.688; in test [6] it was 2.53. The PBM binding z-score in test [7] is 1.94; in test [8], -0.232.

In the case of TCTTGTAGATCAAAGGTTAAGGAAGCCGAAGCCT, the PBM binding z-score in test [1] was 1.55; in test [2], 1.85; in test [3], 0.852; in test [4] it was 0.63; in test [5] it was 3.15; in test [6], 1.39. The figures for the PBM binding z-score in test [7] and in test [8] were -0.169 and -0.0198, respectively.

CCTTACGGGTCACTCCACGTTATAGCATCGGAGT: the PBM binding z-score in test [1] stood at 2.58; in test [2], 4.04; in test [3], 4.01; in test [4], 1.41; in test [5], 4.01; in test [6], 1.88. Further, the values for the PBM binding z-score in test [7] and in test [8] were 0.13 and 1.23, respectively.

With AGAATCAGGTTACCAAAGATCAGGGAAACGCTTG, the PBM binding z-score in test [1] was 0.374; in test [2], 0.744; in test [3], 0.974; in test [4], 0.0556; in test [5] it was 0.775; in test [6], 1.36. Besides, the values for the PBM binding z-score in test [7] and in test [8] were 0.124 and -0.469, respectively.

These data come from the supplement of paper PMC6555819.
